Measured values published in the supplement of paper PMC11383364.
± gives the standard deviation of the averaged measurements.

system: SUM149; assay: percent difference in area under dose-response curve of relative cell number, RPMI vs HPLM; higher = drug relatively more effective in HPLM than RPMI (negative = less effective in HPLM); details: treatment time: 72 h; dose range: 10-point, 1 nM to 20 µM; media compared: RPMI vs HPLM
Experimental: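 SUM149 triple-negative breast cancer cells, 500 cells/well in 384-well plates, were grown in RPMI or human plasma-like medium (HPLM) with 5% dialyzed FBS. They were pin-transferred with an anticancer plus metabolic-inhibitor library in 10-point dose series (20 µM to 1 nM). After 72 h, cells were fixed, stained with bisbenzimide and counted by Acumen plate cytometry. The AUC of relative survival vs dose was computed per medium, and the percent difference in AUC between RPMI and HPLM is reported.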

SMILES	percent difference in area under dose-response curve [%]
CCC1=C[C@@H]2CN(C1)Cc1c([nH]c3ccccc13)[C@@](C(=O)OC)(c1cc3c(cc1OC)N(C)[C@H]1[C@@](O)(C(=O)OC)[C@H](OC(C)=O)[C@]4(CC)C=CCN5CC[C@]31[C@@H]54)C2 [Vinorelbine_Tartrate]	-41
COc1c(C)c2c(c(O)c1C/C=C(\C)CCC(=O)O)C(=O)OC2 [Mycophenolic_Acid]	-8.4
C[C@]1(O)C[C@@H](c2nc(-c3ccc4ccc(-c5ccccc5)nc4c3)c3c(N)nccn32)C1 [Linsitinib]	1.93
Cc1ccc([N+](=O)[O-])cc1S(=O)(=O)N(C)/N=C/c1cnc2ccc(Br)cn12	-9.04
CC1(C)C(N(O)C(=O)Nc2ccc(Cl)cc2)N(c2ccc(Cl)cc2)C(=O)N1CC(=O)NN=CC=Cc1ccc([N+](=O)[O-])o1 (stereo not given) [Eeyarestatin_I]	-5.38
CC(=O)Nc1cccc(-n2c(=O)n(C3CC3)c(=O)c3c(Nc4ccc(I)cc4F)n(C)c(=O)c(C)c32)c1	-18.1
Nc1ccccc1NC(=O)c1ccc(CNc2nccc(-c3cccnc3)n2)cc1 [Mocetinostat]	0.546
O=c1[nH]c(=O)n(C2CCCO2)cc1F (stereo not given) [Ftorafur]	-2.37
O=C(Cc1ccc(-c2ccc(OCCN3CCOCC3)cc2)cn1)NCc1ccccc1	-13.1
CC(=O)O[C@@]12CO[C@@H]1C[C@H](O)[C@@]1(C)C(=O)[C@H](O)C3=C(C)[C@@H](OC(=O)[C@H](O)[C@@H](NC(=O)OC(C)(C)C)c4ccccc4)C[C@@](O)([C@@H](OC(=O)c4ccccc4)[C@H]21)C3(C)C [Docetaxel]	-42.7
Cc1nc(Nc2ncc(C(=O)Nc3c(C)cccc3Cl)s2)cc(N2CCN(CCO)CC2)n1 [Dasatinib]	41.7
CN(C)CCOc1ccc(-c2nc(-c3ccncc3)c(-c3ccc4c(c3)CC/C4=N\O)[nH]2)cc1	-4.32
C#CC[C@H](c1nc2cc(Cl)ccc2c(=O)n1Nc1ccccc1)N(CCCN)C(=O)c1cccc(Cl)c1F	-7.78
C[C@@H](Oc1cc(-c2cnn(C3CCNCC3)c2)cnc1N)c1c(Cl)ccc(F)c1Cl [Crizotinib]	-5.74
Cc1cc([N+](=O)[O-])ccc1NS(=O)(=O)c1cc(Cl)ccc1Cl	11.9
COc1cc2ncnc(Nc3ccc(F)c(Cl)c3)c2cc1OCCCN1CCOCC1 [Gefitinib]	-2.1
COc1ccc2cc(-c3nc(-c4ccc([S+](C)[O-])cc4)[nH]c3-c3ccncc3)ccc2c1 (stereo not given) [Tie2_kinase_inhibitor]	-0.194
Cc1c(-c2ccc(-c3ccccc3F)cc2)nc2ccc(F)cc2c1C(=O)O [Brequinar]	-6.11
CC(C)(C)c1ccc(S(=O)(=O)NCc2ccc(C(=O)Nc3cccnc3)cc2)cc1	-12.4
CC(C)c1cc(-c2n[nH]c(=O)n2-c2ccc3c(ccn3C)c2)c(O)cc1O [Ganetespib]	-31.8

SMILES	percent difference in area under dose-response curve [%]
CC1(C)CCC2=C(O1)c1ccccc1C(=O)C2=O [beta_Lapachone]	0.097
Cc1ccc(C(=O)c2cc(O)c(O)c([N+](=O)[O-])c2)cc1 [Tolcapone]	-5.18
CC(C)(C)c1cc(NC(=O)Nc2ccc(-c3cn4c(n3)sc3cc(OCCN5CCOCC5)ccc34)cc2)no1 [Quizartinib]	-0.334
O=C(CCCCCCC(=O)Nc1ccccc1)NO [Vorinostat]	4.7
CCOc1cc2ncc(C#N)c(Nc3ccc(F)c(Cl)c3)c2cc1NC(=O)/C=C/CN(C)C [Pelitinib]	4.27
Nc1nc(F)nc2c1ncn2[C@@H]1O[C@H](CO)[C@@H](O)[C@@H]1O [Fludarabine]	-2.56 ± 3.2
CC[C@@H]1C(=O)N(C)c2cnc(Nc3ccc(C(=O)N[C@H]4CC[C@H](N5CCN(CC6CC6)CC5)CC4)cc3OC)nc2N1C(C)C	-16.8
CC(C)=CCC1=C(O)C(=O)c2ccccc2C1=O [Lapachol]	10.9
CC(=O)[C@]1(O)Cc2c(O)c3c(c(O)c2[C@@H](O[C@H]2C[C@H](N)[C@H](O)[C@H](C)O2)C1)C(=O)c1ccccc1C3=O [Idarubicin_HCl]	-49.3
O=c1cc(-c2cccc3c2Sc2ccccc2S3)oc(N2CCOCC2)c1	4.24
Cn1cc(C2=C(c3ccc(Cl)cc3Cl)C(=O)NC2=O)c2ccccc21	-0.391
CC(C)c1onc(-c2c(Cl)cccc2Cl)c1COc1ccc(/C=C/c2cccc(C(=O)O)c2)c(Cl)c1	7.59
Nc1ccc(-c2ccc3ncc4ccc(=O)n(-c5cccc(C(F)(F)F)c5)c4c3c2)cn1 [Torin_2]	-2.02
O=C(NOCC1CC1)c1ccc(F)c(F)c1Nc1ccc(I)cc1Cl	4.08
O=c1[nH]cc(F)c(=O)[nH]1 [Adrucil]	1.58
CNC(=O)c1cc(Oc2ccc(NC(=O)Nc3ccc(Cl)c(C(F)(F)F)c3)cc2)ccn1 [Sorafenib]	2.21
Cc1nccn1-c1ccc(Sc2cccc(C3(C(N)=O)CCOCC3)c2)cc1	-9.07
Cc1csc(-c2nnc(Nc3ccc(Oc4ncccc4-c4ccnc(N)n4)cc3)c3ccccc23)c1	-35.1
CNc1nc(-c2ccc3c(N)n[nH]c3c2)cc(N2C[C@@H](C(=O)NC3CCCCC3)CC[C@H]2C)n1	-4.83
Cc1cc(CS(=O)(=O)c2ccccc2)cc(OCc2ccc(CN3CCC[C@@H]3CO)cc2)c1	1.05
